According to the supplement of paper PMC10849652:
The full data set covers some 7,900 targets. This sample favours those with a hit. About 0.6% of all pairs of compound and target were hits.

These molecules were tested against YBX1 (UniProt P67809) (assay: log2 fold change, soluble protein after heating vs DMSO (PISA); higher = thermal stabilisation; K562 cells, 10 uM, 30 min; active = over 0.2 and 3.5 SD of the protein, either way, in both replicates (recomputed)).
Procedure, shortened: (§1)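 K562 cells at 2×10^6 cells/mL were exposed to 10 μM compound for 30 min, then aliquots were heated for 3 min across 48°C-58°C, pooled, and extracted in PBS containing 0.5% NP-40 at 4°C. The supernatant after 21,000xg for 90 min was taken as soluble protein and measured by TMTpro 16plex LC-MS/MS with channel sums equalised. Thermal stability is reported relative to control samples, with values from duplicates. Fold changes are given on a log2 scale.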

Chain of YBX1 (P67809 whole entry, looked up): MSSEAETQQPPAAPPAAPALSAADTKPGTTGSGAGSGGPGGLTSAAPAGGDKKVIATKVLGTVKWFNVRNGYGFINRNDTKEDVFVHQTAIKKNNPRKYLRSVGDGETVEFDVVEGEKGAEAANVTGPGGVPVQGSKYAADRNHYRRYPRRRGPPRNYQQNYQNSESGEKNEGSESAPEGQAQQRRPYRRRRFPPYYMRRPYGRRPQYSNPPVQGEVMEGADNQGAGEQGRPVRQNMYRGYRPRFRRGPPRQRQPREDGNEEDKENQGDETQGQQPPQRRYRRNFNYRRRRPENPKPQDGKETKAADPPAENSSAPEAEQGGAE

Q: Which log2 fold change does the source give for `COc1cccc2cc(-c3nc([C@H]4CC[C@H](C(=O)O)CC4)n4ncnc(N)c34)[nH]c12` here?
A: Its log2 fold change is -0.091 (inactive).

Q: For `Cc1ccc2c(=O)c3ccccc3n(CCCN)c2c1C`, which log2 fold change is on record?
A: Its log2 fold change is -0.637 (active).

Q: `O=C1NC(=O)C(c2cnc3ccccn23)=C1c1cn2c3c(cc(F)cc13)CN(C(=O)N1CCCCC1)CC2` was tested. Which log2 fold change did it give?
A: The log2 fold change was 0.126 (inactive).

Q: Which log2 fold change does the source give for `COc1ccc(Cn2ccc3ccc(C(=O)NO)cc32)cc1` here?
A: Its log2 fold change is -0.019 (inactive).

Q: With `CN(C)CC(=O)Nc1ccc2[nH]c(=O)c3ccccc3c2c1` as the molecule, how does the log2 fold change read?
A: The log2 fold change was -0.134 (inactive).

Q: Which log2 fold change does the source give for `COc1cc(C(=O)O)ccc1NC(=O)[C@@H]1N[C@@H](CC(C)(C)C)[C@](C#N)(c2ccc(Cl)cc2F)[C@H]1c1cccc(Cl)c1F` [idasanutlin] here?
A: Its log2 fold change is 0.159 (inactive).

Q: For `O=C1NC(=NCc2cccs2)S/C1=C\c1ccc2ncccc2c1`, which log2 fold change is on record?
A: The log2 fold change was -0.115 (inactive).

Q: Which log2 fold change does the source give for `NC(=O)c1cnc(N[C@@H]2CCCC[C@@H]2N)nc1Nc1cccc(-n2nccn2)c1` here?
A: The log2 fold change was 0.048 (inactive).

Q: `Cc1ccc(-n2nc(C(C)(C)C)cc2NC(=O)Nc2ccc(OCCN3CCOCC3)c3ccccc23)cc1` [doramapimod] was tested. Which log2 fold change did it give?
A: Its log2 fold change is 0.047 (inactive).

Q: With `NC1(Cc2ccc(Cl)cc2)CCN(c2ncnc3[nH]ccc23)CC1` as the molecule, how does the log2 fold change read?
A: Its log2 fold change is -0.159 (inactive).

Q: `CC(=O)c1cnc2ccc(-c3cc(Cl)c(O)c(Cl)c3)nc2c1N[C@H]1CC[C@H](CN(C)C)CC1` was tested. Which log2 fold change did it give?
A: The log2 fold change was 0.155 (inactive).

The molecules below were run against YES1 (UniProt P07947) in the same assay as above.
Procedure, shortened: as §1

Chain of YES1 (P07947 whole entry, looked up): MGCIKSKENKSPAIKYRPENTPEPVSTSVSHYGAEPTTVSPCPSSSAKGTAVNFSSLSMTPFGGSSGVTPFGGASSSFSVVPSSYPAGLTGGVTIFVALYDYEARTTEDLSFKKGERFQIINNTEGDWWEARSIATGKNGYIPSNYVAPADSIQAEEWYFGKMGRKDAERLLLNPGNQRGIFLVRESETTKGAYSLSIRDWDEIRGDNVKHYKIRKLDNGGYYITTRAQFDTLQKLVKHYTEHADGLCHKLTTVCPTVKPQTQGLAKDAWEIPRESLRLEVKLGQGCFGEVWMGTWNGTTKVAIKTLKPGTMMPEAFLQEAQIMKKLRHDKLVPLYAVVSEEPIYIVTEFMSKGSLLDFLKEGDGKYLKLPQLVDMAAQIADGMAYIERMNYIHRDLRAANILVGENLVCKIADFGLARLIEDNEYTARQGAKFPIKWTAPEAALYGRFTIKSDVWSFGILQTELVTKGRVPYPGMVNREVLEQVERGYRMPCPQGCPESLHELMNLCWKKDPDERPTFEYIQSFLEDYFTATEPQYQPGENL

Q: `CN1CCN(CCOc2cc(OC3CCOCC3)c3c(Nc4c(Cl)ccc5c4OCO5)ncnc3c2)CC1` [saracatinib] was tested. Which log2 fold change did it give?
A: The log2 fold change was -0.551 (active).

Q: With `C[C@@H](N)c1ccc(C(=O)Nc2ccnc3[nH]ccc23)cc1` as the molecule, how does the log2 fold change read?
A: Its log2 fold change is 0 (inactive).

Q: Which log2 fold change does the source give for `Fc1ccc(Cl)cc1-c1nc(Nc2ccncc2)c2nccnc2n1` here?
A: Its log2 fold change is -0.179 (inactive).

Q: With `Cc1cc(Nc2cc(N3CCN(C)CC3)nc(Sc3ccc(NC(=O)C4CC4)cc3)n2)n[nH]1` [tozasertib] as the molecule, how does the log2 fold change read?
A: Its log2 fold change is -0.45 (inactive).

Q: With `c1cc(OCCN2CCCCC2)cc(-c2n[nH]c3ccc(-c4nnc[nH]4)cc23)c1` as the molecule, how does the log2 fold change read?
A: The log2 fold change was -0.235 (inactive).

Q: Which log2 fold change does the source give for `C/C(=N\NC(=O)c1cccc(S(=O)(=O)N2CCOCC2)c1)c1cc(Cl)ccc1O` here?
A: The log2 fold change was 0.072 (inactive).

Q: With `O=C(Nc1cccc(Nc2ncc(Br)c(NCCc3cnc[nH]3)n2)c1)N1CCCC1` as the molecule, how does the log2 fold change read?
A: The log2 fold change was -0.139 (inactive).

Q: How did the log2 fold change turn out when `NC1(c2ccc(-c3nc4ccn5c(=O)[nH]nc5c4cc3-c3ccccc3)cc2)CCC1` was run?
A: Its log2 fold change is -0.012 (inactive).

Q: Which log2 fold change does the source give for `Cc1cccc(-c2[nH]c(C(C)(C)C)nc2-c2ccc3nccnc3c2)n1` here?
A: The log2 fold change was 0.008 (inactive).

Q: Which log2 fold change does the source give for `CC(C)N(C[C@H]1O[C@@H](n2cnc3c(N)ncnc32)[C@H](O)[C@@H]1O)[C@H]1C[C@@H](CCc2nc3cc(C(C)(C)C)ccc3[nH]2)C1` [pinometostat] here?
A: The log2 fold change was 0.035 (inactive).

Q: With `COc1cc2nc(-c3cc(F)ccc3O)nc(N[C@@H]3CNC[C@H]3C(C)(C)O)c2cc1OC` as the molecule, how does the log2 fold change read?
A: Its log2 fold change is -0.052 (inactive).

Q: Which log2 fold change does the source give for `CNC(=O)c1ccccc1Nc1nc(Nc2ccc(N3CCOCC3)cc2OC)ncc1Cl` here?
A: The log2 fold change was -0.623 (active).

Q: Which log2 fold change does the source give for `O=C(Nc1nc2ccccc2n1CCN1CCOCC1)c1cccc([N+](=O)[O-])c1` [IRAK-1-4 Inhibitor I] here?
A: Its log2 fold change is -0.152 (inactive).

Q: `C[C@@H](Oc1cc(-c2cnn(C3CCNCC3)c2)cnc1N)c1c(Cl)ccc(F)c1Cl` [crizotinib] was tested. Which log2 fold change did it give?
A: Its log2 fold change is -0.576 (active).

Q: `COc1cc(Nc2ncc3c(n2)-c2ccc(Cl)cc2C(c2c(F)cccc2OC)=NC3)ccc1C(=O)O` [alisertib] was tested. Which log2 fold change did it give?
A: The log2 fold change was -0.211 (inactive).

Q: Which log2 fold change does the source give for `CN1CC[C@H](c2c(O)cc(O)c3c(=O)cc(-c4ccccc4Cl)oc23)[C@H](O)C1` [alvocidib] here?
A: Its log2 fold change is -0.029 (inactive).

Q: With `CN1CCc2c(c3ccccc3n2Cc2ccc(C(=O)NO)cc2)C1` [Tubastatin A] as the molecule, how does the log2 fold change read?
A: The log2 fold change was 0.094 (inactive).

Q: `O=C1c2ccccc2-c2n[nH]c3cccc1c23` was tested. Which log2 fold change did it give?
A: Its log2 fold change is -0.153 (inactive).

Q: For `CNCc1ccc(-c2[nH]c3cc(F)cc4c3c2CCNC4=O)cc1` [rucaparib], which log2 fold change is on record?
A: Its log2 fold change is 0.169 (inactive).

Q: How did the log2 fold change turn out when `COc1cccc2cc(-c3nc([C@H]4CC[C@H](C(=O)O)CC4)n4ncnc(N)c34)[nH]c12` was run?
A: Its log2 fold change is -0.256 (inactive).

Q: How did the log2 fold change turn out when `Cc1ccc2c(=O)c3ccccc3n(CCCN)c2c1C` was run?
A: The log2 fold change was 0.043 (inactive).

Q: With `O=C1NC(=O)C(c2cnc3ccccn23)=C1c1cn2c3c(cc(F)cc13)CN(C(=O)N1CCCCC1)CC2` as the molecule, how does the log2 fold change read?
A: Its log2 fold change is 0.011 (inactive).

Q: For `COc1ccc(Cn2ccc3ccc(C(=O)NO)cc32)cc1`, which log2 fold change is on record?
A: The log2 fold change was 0.072 (inactive).

Q: How did the log2 fold change turn out when `CN(C)CC(=O)Nc1ccc2[nH]c(=O)c3ccccc3c2c1` was run?
A: Its log2 fold change is -0.075 (inactive).

Q: `COc1cc(C(=O)O)ccc1NC(=O)[C@@H]1N[C@@H](CC(C)(C)C)[C@](C#N)(c2ccc(Cl)cc2F)[C@H]1c1cccc(Cl)c1F` [idasanutlin] was tested. Which log2 fold change did it give?
A: Its log2 fold change is 0.041 (inactive).

Q: Which log2 fold change does the source give for `O=C1NC(=NCc2cccs2)S/C1=C\c1ccc2ncccc2c1` here?
A: Its log2 fold change is 0.094 (inactive).

Q: `NC(=O)c1cnc(N[C@@H]2CCCC[C@@H]2N)nc1Nc1cccc(-n2nccn2)c1` was tested. Which log2 fold change did it give?
A: The log2 fold change was -0.114 (inactive).

Q: How did the log2 fold change turn out when `Cc1ccc(-n2nc(C(C)(C)C)cc2NC(=O)Nc2ccc(OCCN3CCOCC3)c3ccccc23)cc1` [doramapimod] was run?
A: Its log2 fold change is 0.006 (inactive).

Q: Which log2 fold change does the source give for `NC1(Cc2ccc(Cl)cc2)CCN(c2ncnc3[nH]ccc23)CC1` here?
A: Its log2 fold change is -0.059 (inactive).

Q: Which log2 fold change does the source give for `CC(=O)c1cnc2ccc(-c3cc(Cl)c(O)c(Cl)c3)nc2c1N[C@H]1CC[C@H](CN(C)C)CC1` here?
A: Its log2 fold change is -0.819 (active).
